Here are results for 22 compounds from PubChem BioAssay (NCATS).

Records with an inconclusive call do not appear. A number with no mark means an inactive call. The source made the active and inactive calls. Calls follow the shape of the dose curve; as a rule, active = well fitted curve in the direction sought with a large enough effect; inconclusive = small, poorly fitted or top-dose-only effect, or another doubt; inactive = no such curve, though single readings can be large; an effect the other way counts as inactive or inconclusive.

For assay [1], the target named is Rap guanine nucleotide exchange factor 3 (Homo sapiens) (UniProt O95398). As to the kind of experiment: Confirmatory qHTS for agonist of cAMP-regulated guanine nucleotide exchange factor 3 (EPAC1) (AID 1645881).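 Also: EPAC1 catalysed release of BODIPY-GDP from Rap1B seen as fluorescence loss; 100% = effect of cAMP agonist control; nearly all actives have a fitted effect of over 75% in size.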
Rap guanine nucleotide exchange factor 3 (Homo sapiens), sequence (O95398 whole entry, looked up): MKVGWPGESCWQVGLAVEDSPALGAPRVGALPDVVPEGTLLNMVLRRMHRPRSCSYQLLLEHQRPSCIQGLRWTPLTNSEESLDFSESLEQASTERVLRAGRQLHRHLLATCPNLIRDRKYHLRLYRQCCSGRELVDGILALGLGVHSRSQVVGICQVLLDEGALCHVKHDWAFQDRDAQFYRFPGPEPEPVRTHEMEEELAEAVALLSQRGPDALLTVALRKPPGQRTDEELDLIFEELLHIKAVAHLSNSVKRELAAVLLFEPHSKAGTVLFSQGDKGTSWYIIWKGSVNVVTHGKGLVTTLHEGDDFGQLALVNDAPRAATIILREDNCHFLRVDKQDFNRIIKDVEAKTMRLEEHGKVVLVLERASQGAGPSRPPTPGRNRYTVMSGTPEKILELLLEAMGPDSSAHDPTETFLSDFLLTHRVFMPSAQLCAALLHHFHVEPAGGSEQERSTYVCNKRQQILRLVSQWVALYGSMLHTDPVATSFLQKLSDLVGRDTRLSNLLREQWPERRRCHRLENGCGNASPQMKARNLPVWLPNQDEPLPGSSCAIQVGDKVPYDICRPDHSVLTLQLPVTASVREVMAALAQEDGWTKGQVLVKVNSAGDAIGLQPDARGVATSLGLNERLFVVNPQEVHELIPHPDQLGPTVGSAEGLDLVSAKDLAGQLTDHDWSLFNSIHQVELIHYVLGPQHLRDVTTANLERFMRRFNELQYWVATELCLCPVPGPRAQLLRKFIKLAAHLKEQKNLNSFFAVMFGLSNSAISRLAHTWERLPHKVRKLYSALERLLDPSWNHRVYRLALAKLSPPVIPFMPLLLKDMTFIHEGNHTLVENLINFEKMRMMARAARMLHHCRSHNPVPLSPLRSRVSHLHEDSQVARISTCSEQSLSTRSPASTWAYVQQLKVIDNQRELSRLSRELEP
Assay [2] concerns the target Rap guanine nucleotide exchange factor 4 (Homo sapiens) (UniProt Q8WZA2). As to the kind of experiment: Confirmatory qHTS for agonist of cAMP-regulated guanine nucleotide exchange factor 4 (EPAC2) (AID 1645884).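 Also: nucleotide exchange releases bodipy-GDP from Rap1 and this lowers its fluorescence; % is scaled to controls: 0 for no effect and ±100 for the full control effect; nearly all actives have a fitted effect of over 65% in size.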 A general note: qHTS replaces the single test concentration by a dilution series.
Assay [3] shares this target. Nature of the assay: Confirmatory qHTS for antagonist of cAMP-regulated guanine nucleotide exchange factor 4 (EPAC2) (AID 1645885). Also: nearly all actives have a fitted effect of over 25% in size. Also: potency is read from the fitted curve at half-maximal effect. As to activity change, negative = inhibition: % is scaled to controls: 0 for no effect and ±100 for the full control effect.
Assay [4] deals with Rap guanine nucleotide exchange factor 3 (Homo sapiens) (UniProt O95398). Nature of the assay: Counterscreen qHTS for antagonist of cAMP-regulated guanine nucleotide exchange factor 3 (EPAC1) (AID 1645888).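 Also: fluorescence loss as bound BODIPY-GDP is released from Rap1B; % of control where 0% means no effect.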 The method, boiled down: (§1)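 Measured: fluorescence of BODIPY-GDP bound to Rap1B, which falls as exchange proceeds. Conditions include 50 uM competing GDP, 5 and 30 min reads, and a later cAMP challenge for antagonist detection.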
(Counterscreens check selectivity or assay interference.)

The target is the same in assay [5]. As to the kind of experiment: Counterscreen qHTS for agonist of cAMP-regulated guanine nucleotide exchange factor 3 (EPAC1) (AID 1645889). Also: % of control where 0% means no effect; nearly all actives have a fitted effect of over 40% in size. Put shortly: as §1

Rap guanine nucleotide exchange factor 4 (Homo sapiens), sequence (Q8WZA2 whole entry, looked up): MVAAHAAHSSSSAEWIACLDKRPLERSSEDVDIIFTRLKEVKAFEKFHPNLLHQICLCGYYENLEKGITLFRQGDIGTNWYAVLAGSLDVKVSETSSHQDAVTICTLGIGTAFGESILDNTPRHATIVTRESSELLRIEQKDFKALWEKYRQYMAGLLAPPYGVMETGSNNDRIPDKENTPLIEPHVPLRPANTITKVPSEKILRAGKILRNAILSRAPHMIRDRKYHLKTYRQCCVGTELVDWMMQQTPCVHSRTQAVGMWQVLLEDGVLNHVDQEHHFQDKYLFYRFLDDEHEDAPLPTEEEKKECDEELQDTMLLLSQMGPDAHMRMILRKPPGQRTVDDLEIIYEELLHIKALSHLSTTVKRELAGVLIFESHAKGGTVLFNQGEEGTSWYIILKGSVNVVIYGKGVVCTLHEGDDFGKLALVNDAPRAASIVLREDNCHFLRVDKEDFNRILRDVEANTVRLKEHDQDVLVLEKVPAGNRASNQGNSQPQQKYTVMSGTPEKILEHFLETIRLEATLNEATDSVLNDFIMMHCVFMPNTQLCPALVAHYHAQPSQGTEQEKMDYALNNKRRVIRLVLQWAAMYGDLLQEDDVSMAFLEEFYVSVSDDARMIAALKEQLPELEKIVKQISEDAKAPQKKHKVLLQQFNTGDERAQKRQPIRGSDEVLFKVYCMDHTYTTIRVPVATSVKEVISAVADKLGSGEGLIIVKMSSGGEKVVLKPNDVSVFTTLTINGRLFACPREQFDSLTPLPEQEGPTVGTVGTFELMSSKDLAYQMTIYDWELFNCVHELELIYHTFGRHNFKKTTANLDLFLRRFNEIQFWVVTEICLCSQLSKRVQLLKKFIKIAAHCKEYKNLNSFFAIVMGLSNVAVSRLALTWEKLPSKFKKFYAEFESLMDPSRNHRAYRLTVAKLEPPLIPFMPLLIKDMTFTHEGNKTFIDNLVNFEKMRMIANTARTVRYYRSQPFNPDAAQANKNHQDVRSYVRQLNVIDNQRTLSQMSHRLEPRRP

In the case of `CSc1ccccc1NC(=O)CN1c2ccccc2CC1C` (stereo not given), the Potency result in assay [1] and in assay [3] was “inactive” in each case. Moreover, the activation was 8.71% [at 17.1 µM, percent relative to cAMP agonist control] in assay [2] and 44.6% [at 30.8 µM] in assay [5]. Moreover, the activity change, negative = inhibition in assay [4] was -0.569% [at 30.8 µM].

With `Cc1ccc(C)c(-c2ccc(=O)n(Cc3ccc(F)cc3Cl)n2)c1`, the Potency entry in assay [1], in assay [2], in assay [3], in assay [4] and in assay [5] was “inactive” in each case.

For the compound `Cc1oc2c(O)c(O)ccc2c(=O)c1-c1cnn(-c2ccccc2)c1`, the Potency entry in assay [1] and in assay [3] was “inactive” each time. The activation is 2.28% [at 17.1 µM, percent relative to cAMP agonist control] in assay [2] and 28.8% [at 30.8 µM] in assay [5]. Moreover, in assay [4], the activity change, negative = inhibition is -26.8% [at 30.8 µM].

Regarding `CC(C)Cn1nc(NS(=O)(=O)c2cccc3nonc23)c2cc3ccccc3nc21`, the Potency result in assay [1], in assay [2], in assay [3], in assay [4] and in assay [5] was “inactive” each time.

Regarding `Cc1cccc(C)c1-n1cccc1/C=C1\SC(=S)N(c2cccc(C(=O)O)c2)C1=O`, the Potency result in assay [1], in assay [2], in assay [3], in assay [4] and in assay [5] was “inactive” each time.

Take `Cc1csc(NC(=O)CSCC(=O)O)c1-c1nc2ccccc2s1`: the Potency entry in assay [1], in assay [2], in assay [3], in assay [4] and in assay [5] was “inactive” in each case.

In the case of `CCCCn1c(N)c(N(CCC(C)C)C(=O)c2ccc(COc3ccccc3)o2)c(=O)[nH]c1=O`, the Potency entry in assay [1] and in assay [3] was “inactive” throughout. The activation is 1.71% [at 17.1 µM, percent relative to cAMP agonist control] in assay [2] and 7.33% [at 30.8 µM] in assay [5]. Also, in assay [4], the activity change, negative = inhibition is 1.42% [at 30.8 µM].

For the compound `O=C(Nc1ncccc1O)c1ccc2c(c1)OCCO2`, the Potency entry in assay [1] and in assay [3] was “inactive” throughout. Also, the activation in assay [2] is 2.78% [at 17.1 µM, percent relative to cAMP agonist control]; in assay [5], 22.4% [at 30.8 µM]. Moreover, the activity change, negative = inhibition in assay [4] was 6.79% [at 30.8 µM].

`Cc1ccc(CN(C(=O)COc2cc(C)c(Cl)c(C)c2)c2ccccn2)o1`: the Potency result in assay [1], in assay [2], in assay [3], in assay [4] and in assay [5] was “inactive” in each case.

For `CC(C)CCNc1nc(-c2ccco2)c2c(c1C#N)CCCC2`, the Potency entry in assay [1], in assay [2], in assay [3], in assay [4] and in assay [5] was “inactive” each time.

As to `CC1=C(C(=O)OC(C)C)C(c2ccc(C)o2)C(C(=O)OC(C)C)=C(C)N1`, the Potency result in assay [1], in assay [2], in assay [4] and in assay [5] was “inactive” each time. The Potency in assay [3] is 30.1 µM (active).

As for `COc1ccc2sc(-c3ccc(N(C)C)cc3)c(C#CC(C)(C)O)c2c1`, the Potency entry in assay [1], in assay [2], in assay [3], in assay [4] and in assay [5] was “inactive” in each case.

`CCCN1C(=O)c2ccccc2NC1c1ccc(OC)c(CSc2ccccn2)c1` (stereo not given): the Potency result in assay [1], in assay [2], in assay [3], in assay [4] and in assay [5] was “inactive” in each case.

On to `CC(C)CCNc1c(-c2cccs2)nc2ccccn12`, for which the Potency entry in assay [1], in assay [2], in assay [3], in assay [4] and in assay [5] was “inactive” each time.

With `O=C(O)CCc1ccc(-c2ccc(Br)cc2)n1-c1ccc(O)cc1`, the Potency result in assay [1], in assay [2], in assay [4] and in assay [5] was “inactive” each time. Further, the Potency in assay [3] was 42.6 µM (active).

As to `CC1CCC(NC(=O)Cn2c3c(c(-c4ccccc4Cl)cc2=O)CCC3)CC1` (stereo not given), the Potency result in assay [1] and in assay [3] was “inactive” in each case. The activation in assay [2] was 13.3% [at 17.1 µM, percent relative to cAMP agonist control]; in assay [5], 6.93% [at 30.8 µM]. The activity change, negative = inhibition in assay [4] is -11.4% [at 30.8 µM].

Consider `COC(=O)c1ccccc1NC(=O)Cn1nc(C(F)(F)F)c2c1CCCC2`, for which the Potency result in assay [1], in assay [2], in assay [4] and in assay [5] was “inactive” each time. For the same compound, the outcome in assay [3] is “inactive [at 12.7 µM]”.

On to `Cc1ccc2nc(-c3ccccc3)c(Cc3cccc(F)c3)n2c1`, for which the Potency entry in assay [1], in assay [2], in assay [4] and in assay [5] was “inactive” in each case. The Potency in assay [3] was 0.426 µM (active).

On to `Cc1cc(C(=O)Cn2ncc(Cl)c(Cl)c2=O)c(C)n1CC(F)(F)F`, for which the Potency result in assay [1] and in assay [3] was “inactive” throughout. In addition, the activation is 1.17% [at 17.1 µM, percent relative to cAMP agonist control] in assay [2] and 8.2% [at 30.8 µM] in assay [5]. For the same compound, the activity change, negative = inhibition in assay [4] is -8.86% [at 30.8 µM].

Take `COc1ccc(-c2cnnc(N/N=C/c3ccc(O)c(O)c3)n2)cc1`: the Potency entry in assay [1], in assay [2], in assay [3], in assay [4] and in assay [5] was “inactive” in each case.

With `CCc1ccc(NS(=O)(=O)c2cc3c4c(c2)CCN4C(=O)CC3)cc1`, the Potency result in assay [1], in assay [2], in assay [3], in assay [4] and in assay [5] was “inactive” each time.

Turning to `C=CCn1c(C)cc(C2=NNC(=Nc3ccc(C)cc3)SC2)c1C`, the Potency entry in assay [1], in assay [2], in assay [3], in assay [4] and in assay [5] was “inactive” throughout.
